Most compounds without a hit are left out; they make up all but 1.1% or so of the library.
SRC2 inh: inhibition of GAL4-SRC2 driven luciferase reporter, primary screen, SRC2 inhibitor project, cell-based, luminescence | AID 651957, 2012 | Nuclear receptor coactivator 2 (Homo sapiens), Q15596 | HEK293 GAL4-SRC2 luciferase reporter | inhibition, % at 9 µM | 370,000 compounds, 0.17% hits;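 active means inhibition above the mean inhibition of all tested compounds plus 3 SD, set per campaign, cut at about 52% in these data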
LRH-1 inv ag: LRH-1 (NR5A2) inverse agonists, primary screen, cell-based, luminescence, HEK293T, StAR-luciferase reporter | LRH-1 transfected, 24 h | inhibition, % at 3.6 µM | 360,000 compounds, 0.13% hits;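 active means inhibition above the mean inhibition of all tested compounds plus 3 SD, cut at about 73% in these data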
SRC3 inh: SRC3 coactivator transcriptional activity inhibitors, primary screen, cell-based, luminescence; Nuclear receptor coactivator 3 (Homo sapiens), Q9Y6Q9; HEK293 GAL4-SRC3 luciferase reporter; inhibition, % at 3.6 µM; 360,000 compounds, 0.17% hits;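 active means inhibition above a per-campaign cutoff, the mean of all compounds plus 3 SD, cut at about 60% in these data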;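 further: higher means less SRC3-driven luciferase light from the GAL4 reporter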
NCOA1 inh: SRC1 coactivator transcriptional activity inhibitors, primary screen, cell-based, luminescence. Nuclear receptor coactivator 1 (Homo sapiens), Q15788. HEK293 GAL4-SRC1 luciferase reporter. inhibition, % at 3.6 µM. 360,000 compounds, 0.12% hits. AID 588354, 2011;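 active means inhibition above the campaign mean plus 3 SD, with each screening campaign given its own cutoff, cut at about 60% in these data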
GalR3 antag: GalR3 antagonists in HEK293 cells, primary screen, cell-based, fluorescence readout; Galanin receptor type 3 (Homo sapiens), O60755; inhibition, % at 3 µM; 360,000 compounds, 0.44% hits; HEK293 GalR3-CNG cAMP membrane potential fluorescence; galR3 body fused to GalR1 C-terminus; AID 651719, 2012;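 active means inhibition above the screen-wide average plus 3 SD, cut at about 13% in these data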;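 further: forskolin and galanin both at EC90 stimulate the cells; cAMP rise reported by CNG channel membrane potential dye signal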
Target sequence (O60755 1-299 limits assumed): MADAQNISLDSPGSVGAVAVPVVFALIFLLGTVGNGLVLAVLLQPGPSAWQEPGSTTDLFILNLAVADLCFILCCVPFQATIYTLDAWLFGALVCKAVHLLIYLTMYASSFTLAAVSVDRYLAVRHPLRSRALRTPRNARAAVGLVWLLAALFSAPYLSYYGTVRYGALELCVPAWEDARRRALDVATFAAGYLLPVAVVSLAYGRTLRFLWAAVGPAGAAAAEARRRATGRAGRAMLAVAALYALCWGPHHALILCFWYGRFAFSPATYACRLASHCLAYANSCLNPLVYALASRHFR
COUP-TFII inh: NR2F2 transcriptional activity inhibitors, primary screen, cell-based, luciferase reporter, HEK293T, luminescence | HEK293T NGFI-A luciferase reporter | inhibition, % at 8.6 µM | 370,000 compounds, 0.7% hits | AID 686940, 2013;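 active means inhibition above a per-plate cutoff, mean inhibition of test wells between control levels plus 3 SD, cut at about 38% in these data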;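 further: cells cotransfected with COUP-TFII expression vector driving the NGFI-A reporter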
Target sequence (P24468 whole entry, looked up): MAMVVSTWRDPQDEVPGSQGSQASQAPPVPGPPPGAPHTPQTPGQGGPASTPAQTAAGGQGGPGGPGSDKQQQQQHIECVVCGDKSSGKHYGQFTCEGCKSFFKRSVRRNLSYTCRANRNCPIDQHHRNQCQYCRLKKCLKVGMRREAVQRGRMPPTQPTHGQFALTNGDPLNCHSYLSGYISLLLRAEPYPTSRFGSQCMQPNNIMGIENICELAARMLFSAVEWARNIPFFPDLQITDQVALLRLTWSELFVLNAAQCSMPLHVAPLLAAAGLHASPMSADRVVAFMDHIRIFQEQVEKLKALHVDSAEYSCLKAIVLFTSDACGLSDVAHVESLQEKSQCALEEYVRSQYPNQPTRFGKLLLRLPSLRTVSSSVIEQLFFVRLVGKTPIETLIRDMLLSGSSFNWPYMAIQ
GalR3 conf: GalR3 antagonist hit confirmation, cell-based, fluorescence, triplicate | HEK293 GalR3 CNG cAMP biosensor, membrane potential fluorescence; galR3 fused to GalR1 carboxy tail; challenged with forskolin and galanin at EC90 | inhibition, % at 3 µM | shares compounds with GalR3 antag | AID 652245, 2013 | 1,600 compounds, 59% hits;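 active means inhibition above the primary screen's cutoff, the mean inhibition of all screened compounds plus 3 SD, cut at about 13% in these data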
HEK-CNG parental: nonspecific cAMP agonists in parental HEK-CNG cells, counter-screen for GalR3 antagonist project, cell-based, fluorescence, high throughput | activation, % at 3 µM | shares compounds with GalR3 antag | 1,600 compounds, 10% hits | HEK293-CNG parental cells, cAMP membrane potential fluorescence; normalised: DMSO wells 0%, forskolin wells 100%; in the data active means activation above about 1.3%
Of the large screens only hits and unclear results are named; the others gave an inactive call (follow-up assays come after a bar, where shown).

CCN(CC)S(=O)(=O)c1ccc(N/N=C/c2ccc(O)cc2O)nc1	SRC3 inh 68
CN(CC(=O)Nc1ccc(F)cc1)C(=O)c1cccc(S(=O)(=O)N2CCN(c3ccccc3)CC2)c1	none
c1ccc(-c2nc(-c3ccncc3)no2)cc1	none
CCC[C@@H](/C=C/C(=O)OC(C)(C)C)Sc1ccccc1OC	none (no result: LRH-1 inv ag, SRC3 inh, NCOA1 inh, GalR3 antag)
COc1ccc(S[C@]2(C(=O)N3CCN(C(C)=O)CC3)CC(=O)N(C(=O)Nc3ccc(C)c(Cl)c3)[C@@H]2c2ccc(OC)cc2)cc1	none (no result: LRH-1 inv ag, SRC3 inh, NCOA1 inh, GalR3 antag)
COC(=O)c1cc(O)cc(OC)c1Oc1cc(C)cc(O)c1C(=O)O	SRC3 inh 68.1
O=C(O)COn1c(-c2ccc(Cl)cc2)nc2ccc(Cl)cc21	GalR3 antag 30 | GalR3 conf 14 | HEK-CNG parental inactive
CCc1ccc(CNCc2ccc(OCC(O)CN(C)Cc3ccccc3)cc2)nc1 (configuration not stated)	GalR3 antag 56 | GalR3 conf 14 | HEK-CNG parental 15
CC(C)(C)N1Cc2nnn(CC3CCCCC3)c2-c2cc(F)ccc2S1(=O)=O	none (no result: LRH-1 inv ag, SRC3 inh, NCOA1 inh, GalR3 antag)
Cc1ccc(-c2csc(NC(=O)c3ccc(S(=O)(=O)N4CCc5ccccc54)cc3)n2)cc1	none
COc1cc2c(cc1OC)-c1cc(N3CCc4ccccc43)nc(=O)n1CC2	none
O=C(CC1CCCC1)N1CC[C@H]2[C@H](CCCN2Cc2ccc(F)cc2)C1	none (no result: LRH-1 inv ag, SRC3 inh, NCOA1 inh, GalR3 antag)
COc1cc2c(cc1OC)-c1cc(N3CCCc4ccccc43)nc(=O)n1CC2	GalR3 antag 47 | GalR3 conf 60 | HEK-CNG parental inactive
COc1ccc(CCNC(=O)c2csc3c2CCCC3)cc1OC	GalR3 antag 13 | GalR3 conf inactive | HEK-CNG parental inactive
COCCn1nnnc1C(c1cccs1)N1CCN(c2nc3ccccc3s2)CC1 (configuration not stated)	none
CCCCN(C)c1c2c(nc3ncnn13)CCCC2	none (no result: LRH-1 inv ag, SRC3 inh, NCOA1 inh, GalR3 antag)
CC(=O)OC[C@]1(OC(C)=O)C[C@@]23CC[C@H]4[C@@](C)(CCC[C@@]4(C)C(=O)O)[C@@H]2CC[C@@H]1C3	none
CCN(CC)C(=O)C1CCCN(C(=O)c2cc(COc3ccc4ncccc4c3)on2)C1 (configuration not stated)	none
O=C(/C=C/c1cccc([N+](=O)[O-])c1)Nn1c(-c2ccccc2F)nc2ccccc2c1=O	GalR3 antag 60.9 | GalR3 conf 65.2 | HEK-CNG parental inactive
O=[N+]([O-])c1ccc(O)c(/C=N/Nc2ccc(Cl)nn2)c1	SRC3 inh 81.6, NCOA1 inh 67.9
CCN(CC)C(=O)CC[C@@H]1CC[C@]2(CCCN(C(=O)c3ccno3)C2)O1	none (no result: LRH-1 inv ag, SRC3 inh, NCOA1 inh, GalR3 antag)
O=C(O)c1ccc(NS(=O)(=O)c2cccc(C(=O)Nc3ccccc3[N+](=O)[O-])c2)cc1	none
COc1ccc(N2CCN(C(=O)c3ccc(NS(=O)(=O)c4cccc(F)c4)cc3)CC2)cc1	none
COc1ccc(C(=O)NNC(=S)NC(=O)/C=C/c2cccs2)cc1	none
COc1ccc(-c2n[nH]c(=S)n2-c2cc(OC)ccc2OC)cc1	none
C=CCN1C(=O)[C@@H](CC(=O)NCc2cccs2)[C@]2(C(=O)OCC)CCCCC/C=C/12	none (no result: LRH-1 inv ag, SRC3 inh, NCOA1 inh, GalR3 antag)
COc1ccc(Br)cc1/C=C/C(=O)c1ccc(NC(C)=O)cc1	SRC2 inh 61, SRC3 inh 71
C=C1C(=O)C23CCC4C(C)(C(=O)OC)CCCC4(C)C2CCC1(O)C3 (configuration not stated)	SRC2 inh 68, GalR3 antag 37, COUP-TFII inh 78 | GalR3 conf 48 | HEK-CNG parental 1.6
CCCCCCN1C=CC(=C2C(=O)c3ccccc3C2=O)C=C1	none
COc1ccc(NC(=O)CN(C)C(=O)c2cccc(S(=O)(=O)N3CCN(Cc4ccccc4)CC3)c2)cc1	none (no result: SRC2 inh, GalR3 antag, COUP-TFII inh)
N#CCC[C@@H]1CC[C@]2(CCCN(Cc3ccc(Br)cc3)C2)O1	none (no result: LRH-1 inv ag, SRC3 inh, NCOA1 inh, GalR3 antag)
CCN(CC(=O)NCCCN1CCOCC1)S(=O)(=O)c1ccc(F)cc1	GalR3 antag 19 | GalR3 conf inactive | HEK-CNG parental inactive
CCC(=O)OCCNc1cc(Sc2nc3ccccc3[nH]2)c2nonc2c1[N+](=O)[O-]	GalR3 antag 35 | GalR3 conf 32 | HEK-CNG parental inactive
CCCn1nc(C(=O)NNC(=O)CCCOc2ccc(C)cc2)c2ccccc2c1=O	GalR3 antag 85.5 | GalR3 conf 90.3 | HEK-CNG parental inactive
Cc1cc(C)cc(Nc2c3c(nc4ncnn24)CCC3)c1	GalR3 antag 13 | GalR3 conf inactive | HEK-CNG parental 1.6
COc1ccc(NC(=O)C2(C)Cc3c(-c4ccccc4)ccnc3O2)cn1 (configuration not stated)	none
COc1ccc(C(=O)Nc2nc3ccccc3[nH]2)cc1OC	none
Nc1nc(N)nc(-c2cc([N+](=O)[O-])ccc2O)n1	none
Cc1ccc(-c2nnc(SCC(=O)Nc3ccc4c(c3)OCCO4)n2-c2ccc(Cl)cc2)cc1	none (no result: LRH-1 inv ag, SRC3 inh, NCOA1 inh, GalR3 antag)
COc1cc(C(=O)/C=C/c2cccnc2)c([N+](=O)[O-])cc1OC	SRC2 inh 61
O=C(/C=C/c1ccc(Cl)cc1)NC(=S)Nc1ccc(NC(=O)c2ccco2)cc1	NCOA1 inh 68
COc1ccc(C2C(C(=O)N3CCN(C=O)CC3)CC(=O)N2c2ccc(OC)cc2)cc1 (configuration not stated)	none (no result: LRH-1 inv ag, SRC3 inh, NCOA1 inh, GalR3 antag)

Screens from PubChem.
